# The full list was thinned out, with hits kept by preference.
# Dicer processing = inhibitors of Dicer pre-microRNA processing, primary screen, biochemical, cat-ELCCA, chemiluminescence | Endoribonuclease Dicer (Homo sapiens), Q9UPY3 | 47,000 compounds, 6% hits | cat-ELCCA pre-miR-21 Dicer processing; stronger effect = higher value | z-score at 25 µM; in the data active = z-score above about 3, passing the limit was not always enough;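 also: plate controls were vehicle for no effect and no enzyme for full effect; higher signal means more uncleaved substrate so more Dicer inhibition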
# Target sequence (Q9UPY3 whole entry, looked up): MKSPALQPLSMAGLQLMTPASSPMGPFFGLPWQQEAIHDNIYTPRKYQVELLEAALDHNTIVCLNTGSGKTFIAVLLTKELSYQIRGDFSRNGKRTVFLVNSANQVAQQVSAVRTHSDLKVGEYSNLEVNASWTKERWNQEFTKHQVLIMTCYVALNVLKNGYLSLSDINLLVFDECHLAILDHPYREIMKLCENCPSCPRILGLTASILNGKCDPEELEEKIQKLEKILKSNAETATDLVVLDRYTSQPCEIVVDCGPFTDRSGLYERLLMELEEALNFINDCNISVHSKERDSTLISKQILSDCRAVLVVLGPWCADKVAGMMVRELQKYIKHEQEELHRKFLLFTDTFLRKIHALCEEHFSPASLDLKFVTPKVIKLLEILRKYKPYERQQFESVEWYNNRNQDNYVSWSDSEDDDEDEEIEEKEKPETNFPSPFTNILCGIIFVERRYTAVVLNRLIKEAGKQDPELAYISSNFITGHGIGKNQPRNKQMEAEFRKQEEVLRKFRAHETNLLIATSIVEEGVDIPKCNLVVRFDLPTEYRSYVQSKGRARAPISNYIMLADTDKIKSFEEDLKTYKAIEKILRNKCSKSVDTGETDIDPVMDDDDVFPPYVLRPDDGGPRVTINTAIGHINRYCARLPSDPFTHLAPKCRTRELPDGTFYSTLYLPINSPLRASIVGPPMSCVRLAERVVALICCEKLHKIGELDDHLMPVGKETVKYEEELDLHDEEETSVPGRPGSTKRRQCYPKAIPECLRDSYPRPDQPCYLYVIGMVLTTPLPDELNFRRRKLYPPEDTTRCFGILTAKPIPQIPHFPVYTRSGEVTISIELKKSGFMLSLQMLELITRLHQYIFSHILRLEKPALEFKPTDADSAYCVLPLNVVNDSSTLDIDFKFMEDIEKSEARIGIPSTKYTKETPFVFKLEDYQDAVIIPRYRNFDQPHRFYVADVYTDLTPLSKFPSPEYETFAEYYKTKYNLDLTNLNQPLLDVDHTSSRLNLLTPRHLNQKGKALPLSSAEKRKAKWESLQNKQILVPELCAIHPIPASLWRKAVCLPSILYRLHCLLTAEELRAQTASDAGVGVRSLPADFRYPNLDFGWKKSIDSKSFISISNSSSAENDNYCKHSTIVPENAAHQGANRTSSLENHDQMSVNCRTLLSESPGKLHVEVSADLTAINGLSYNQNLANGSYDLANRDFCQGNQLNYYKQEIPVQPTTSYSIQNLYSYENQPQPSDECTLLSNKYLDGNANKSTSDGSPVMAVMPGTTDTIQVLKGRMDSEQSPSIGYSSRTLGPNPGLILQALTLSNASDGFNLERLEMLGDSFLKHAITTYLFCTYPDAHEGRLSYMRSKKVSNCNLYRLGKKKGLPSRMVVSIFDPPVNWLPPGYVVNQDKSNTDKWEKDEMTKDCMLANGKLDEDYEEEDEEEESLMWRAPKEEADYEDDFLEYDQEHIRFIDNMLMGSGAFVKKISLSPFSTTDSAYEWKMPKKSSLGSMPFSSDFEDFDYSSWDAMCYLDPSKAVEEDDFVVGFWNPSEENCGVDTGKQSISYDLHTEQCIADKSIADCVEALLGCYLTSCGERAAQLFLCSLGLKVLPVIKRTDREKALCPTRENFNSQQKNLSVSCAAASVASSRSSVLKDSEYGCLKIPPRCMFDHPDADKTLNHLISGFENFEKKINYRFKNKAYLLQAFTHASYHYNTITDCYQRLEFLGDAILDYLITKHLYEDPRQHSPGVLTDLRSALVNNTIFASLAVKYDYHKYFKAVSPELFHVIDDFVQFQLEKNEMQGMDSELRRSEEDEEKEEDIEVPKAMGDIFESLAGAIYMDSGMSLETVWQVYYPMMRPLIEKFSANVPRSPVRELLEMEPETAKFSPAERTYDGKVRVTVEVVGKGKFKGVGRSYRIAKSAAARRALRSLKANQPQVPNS
# Starred values were filed as active, the others as inactive.
SMILES,Dicer processing
CN1CCN(c2ncnc3c2nnn3Cc2ccccc2Cl)CC1,0.01
CC(C)(C)OC(=O)NC(Cc1ccccc1)C(=O)NCc1ccccc1 (stereo not given),4.6*
C=CCn1c(SCC(=O)NN2CC(=O)N(c3ccccc3)CC2=O)nnc1-c1cccs1,-0.09
Cc1cc(C)n2c(SCC(=O)O)nnc2n1,-0.62
COc1ccc(C2Nc3ccccc3NC3=C2C(=O)CC(c2ccccc2)C3)c(OC)c1 (stereo not given),1.7
Cc1ccc(CNc2ncc(-c3ccc(F)cc3)n2C)cc1,2.2
CSCC(O)Cn1[nH]c(=O)ccc1=O (stereo not given),0.06
CCSCCOC(=O)C1=C(C)NC2=C(C(=O)CCC2)C1c1ccc(OC)c(OC)c1 (stereo not given),4.8*
CCCc1cnc(N2CCN(S(=O)(=O)c3cn(C)cn3)CC2)nc1,-1.7
COC(=O)c1cccc(OC)c1[N+](=O)[O-],0.4
O=C(O)CSc1nnc(-c2ccncc2)o1,1.1
COc1cc(S(=O)(=O)n2ccnc2C)c(OC)cc1Cl,-0.41
COc1cccc2c1OC1(N3CCOCC3)CCCCC1C2C[N+](=O)[O-] (stereo not given),3.6*
Cc1ccc(Oc2ccc(C(F)(F)F)cc2[N+](=O)[O-])cc1[N+](=O)[O-],-2.2
COc1ccc(C2Nc3ccc4ccccc4c3C3=C2C(=O)CCC3)cc1OC (stereo not given),4.5*
COc1ccc2c(c1)CCc1sc(NC(=O)c3cc(C)on3)nc1-2,0.98
CCc1ccccc1N=C(N)N=C(N)N,5.5*
COc1ccc(-c2cn3cccc(C)c3n2)cc1,0.29
COC(=O)c1ccc(S(=O)(=O)NNC(=O)c2c(O)c3sccc3[nH]c2=O)n1C,-0.77
O=C(N/N=C/c1ccc(C(F)(F)F)cc1)Nc1cc(C(F)(F)F)cc(C(F)(F)F)c1,-1.7
CCOC(=O)c1sc(-c2ccc(C)cc2)nc1O,-0.32
COc1ccc(C2NC(=O)NC2=O)cc1 (stereo not given),1.1
Cc1ccc2nc(C3C(=O)c4ccc(O)cc4C3=O)cc(C)c2c1 (stereo not given),3.7*
O=C1CC(Nc2ccc(F)cc2)C(=O)N1c1ccc(N2CCCCC2)cc1 (stereo not given),-0.19
Cc1cc(S(=O)(=O)NN(C)c2cccc(Cl)c2C#N)cc(C)c1F,-0.13
SMILES,Dicer processing
COc1ccc(C2C3=C(CC(C)(C)CC3=O)NC3=C2C(=O)CC(C)(C)C3)cc1,1.1
CC(=O)c1sc2sc([N+](=O)[O-])c(C)c2c1C,11
Cc1ccc(-c2cc(O)cc3sc(=O)oc23)cc1C,6.6*
O=[N+]([O-])c1ccc(COc2ccc(C3SCCS3)cc2[N+](=O)[O-])cc1,-0.37
Cc1ccc(S(=O)(=O)NC2=NCN(Cc3cccnc3)CN2)cc1,4.5*
Nc1nc(SCC(=O)NCCN2CCOCC2)nc2sc3c(c12)CCCC3,0.61
CCOC(=O)C(Cc1ccc(F)cc1)(NC(C)=O)C(=O)OCC,1.7
Cn1nccc1NC(=S)Nc1ccc(Cl)cc1,4*
FC(F)(F)c1ccc(-c2n[nH]c(=S)o2)cc1,0.29
CSc1nc(/N=C/N(C)C)n(-c2ccccc2)n1,0.02
NC(=O)c1nnc2ccc(Cl)cc2c1N,-1.2
NC(=S)N/N=C/c1cc(F)cc(F)c1,-1.2
CCC(O)Cn1c(NCc2ccccc2)nc2c1c(=O)n(C)c(=O)n2C (stereo not given),1.9
CC(=O)c1sc2nc(C)cc(C)c2c1N,-1.6
Cc1cc(C)nc(Nc2n[nH]c(Cc3ccccc3)n2)n1,0.13
Nc1ccccc1SC1CC(=O)N(c2ccc(Br)cc2)C1=O (stereo not given),0.08
Cc1nnc(-c2cccc([N+](=O)[O-])c2)o1,-0.8
O=c1c(C2CCCCC2)c(O)c2cccc3c2n1CCC3,-0.77
Cn1c(=O)[nH]c(=O)c2c1ncn2CCNCc1ccco1,0.35
Cc1cccc2c1N(C(=S)Nc1cccc(C(F)(F)F)c1)CCC2,0.57
COc1ccccc1C1Nc2ccccc2NC2=C1C(=O)CC(c1ccccc1)C2 (stereo not given),1.7
Clc1ccc(Nc2nc(-c3ccncc3)cs2)cc1,5.6*
COc1ccc(-c2cn3ccccc3n2)cc1,5.8*
Cc1cc(C(=O)N2C=CC(C(F)(F)F)=NCC2)nn1C,0.26
Cc1nc2ccccc2c2c1C(=O)N(c1ccccc1C(=O)OCC(=O)C(C)(C)C)C2=O,4.7*
SMILES,Dicer processing
COc1ccc(NC(C(=O)O)c2ccccc2)cc1 (stereo not given),1.2
CSc1nsc(SCC(=O)NCc2ccco2)n1,-0.97
COC(=O)c1cc2c(s1)-c1cc(Cl)ccc1S(=O)(=O)C2,-1.2
CCc1ccc(-n2[nH]nnc2=S)cc1,-0.72
COc1ccc(C(=O)/C(C#N)=N/Nc2cccc(Cl)c2Cl)cc1,8.3*
C=CCN1C(=O)C2(/C(=C(/O)c3ccc(F)cc3)C(=O)C(=O)N2CCCOC)c2ccccc21 (stereo not given),-0.04
O=C(O)CN1C(=O)c2cccc3cccc(c23)C1=O,3.7*
O=C(O)c1cccc2cccc(-c3cccc4cccc(C(=O)O)c34)c12,-1.6
Cn1c(=O)c2c(nc(NCCO)n2CCCc2ccccc2)n(C)c1=O,-0.3
O=C(O)CCC(=O)Nc1ccc(OC(F)(F)F)cc1Br,-1
CN1CCN(C(=O)CN(c2ccccc2)S(=O)(=O)N(C)C)CC1,1
CCOC(=O)c1cnc2c(c(C3CC3)nn2C)c1N1CCCCC1,1.1
Nc1nc(Cl)nc2c1ncn2[C@@H]1O[C@H](COP(=O)(O)OP(=O)(O)OP(=O)(O)O)[C@H](O)C1O (stereo not given in full),-0.99
C[C@H](CSC(=O)c1ccccc1)C(=O)N1C[C@@H](Sc2ccccc2)CC1C(=O)O (stereo not given in full),-2.4
O=C(CN1C(=O)/C(=C\c2ccc(OCc3ccccc3)cc2)N=C1c1ccccc1)c1cccs1,-1.9
N#Cc1c(-c2cccs2)c2c([nH]c1=S)CCCC2,-0.34
O=C(c1cc(-c2ccccc2)nc2ccccc12)N1CCOCC1,1.5
COc1cc(C2Nc3ccc(C(=O)c4ccccc4)cc3NC3=C2C(=O)CCC3)ccc1OC(C)=O (stereo not given),-0.22
CC(C)C(=O)N(c1ccc2oc(=O)sc2c1)S(=O)(=O)c1ccc(Cl)cc1,25
CCc1ccccc1N1CC(O)=C(c2nc3ccccc3c(=O)[nH]2)C1=N,4.9*
CCSCCOC(=O)C1=C(C)NC2=C(C(=O)CCC2)C1c1cccc(F)c1 (stereo not given),3.1*
COc1ccc(/C=C2/N=C(c3ccccc3)OC2=O)s1,0.62
CCC(C)N1C(=O)N(C)C2NC(=O)NC21 (stereo not given),1.9
COc1ccc(-n2nc3ccc(N)cc3n2)cc1,-4.1
COc1cc(NC(=O)N2c3ccccc3Sc3ccccc32)c(C(=O)O)cc1OC,2.8
SMILES,Dicer processing
O=C(Nc1nc2c(-c3ccccc3)c(C(F)(F)F)sc2s1)c1ccc(Cl)cc1,0.43
COc1ccc(C2CC(=O)C3=C(C2)Nc2ccccc2NC3c2cc(OC)ccc2OC)cc1 (stereo not given),-0.4
CC1CC2(C)Oc3ccccc3C3OCC1(COC(=O)c1ccccc1)C(C)C32 (stereo not given),0.31
CN1CCc2c(sc3c2C(=O)NC(c2ccc(Cl)cc2)N3)C1 (stereo not given),8.2
CCOC(=O)/C(=N\Nc1cccc(C)c1)c1csc(N)n1,4*
CCOc1ccc(/C=N/NC(=S)Nc2ccc(S(=O)(=O)N3CCCCC3)cc2)cc1,7.3*
COc1ccc(OC)c(C(=O)c2coc3ccc(O)c(CN(C)C)c23)c1,0.83
CC(=O)c1ccc2c(c1)N(CCCN1CCC(CCO)CC1)c1ccccc1S2,80
COC(=O)c1cc(=O)n2c(nc3ccccc32)s1,-1.8
O=c1oc2c(Br)cc(NS(=O)(=O)c3ccc(Cl)cc3)cc2s1,13*
COC(=O)C1=C(C)NC(C)=C(C(=O)OC(C)C)C1c1cccc2nonc12 (stereo not given),-0.72
Oc1ccc2ncccc2c1C(Nc1ccccn1)c1ccccc1F (stereo not given),1.4
O=C1C2ON(c3ccccc3)C(c3ccc(F)cc3)C2C(=O)N1Cc1ccccc1 (stereo not given),0.11
Cc1nc(-c2ccccc2)nc2[nH]c(-c3ccccc3)cc12,1

# Source: PubChem BioAssay (Center for Chemical Genomics, University of Michigan)
